Measured values: PubChem BioAssay (NCATS)
Results filed as inconclusive are left out. Values without a mark were called inactive. Activity calls are given as the source filed them. Calls follow the shape of the dose curve; as a rule, active = well fitted inhibition curve with a large enough effect; inconclusive = small, poorly fitted or top-dose-only effect; inactive = flat fitted curve, though single readings scatter.

Test system: UISO
Test: qHTS assay to identify novel small-molecules to repurpose for Merkel cell carcinoma treatment (AID 1296009); also: nearly all actives have a fitted effect of over 60% in size
Details: MCC and control cell lines, CellTiter-Glo viability, 72 h; series mostly up to 46 µM; activity change, negative = cytotoxicity: at the top concentration
How it was run: (§1)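 Viability readout: ATP luminescence (CellTiter-Glo) after 72 hr drug exposure at 37 degree celsius. Dose-response format was 8 points for NPC and 11 points for MIPE; data normalized to in-plate controls.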
% is scaled to controls: 0 for no effect and ±100 for the full control effect; potency is read from the fitted curve at half-maximal effect.

SMILES	Potency	activity change, negative = cytotoxicity
CN1N=C(N)c2cn([C@@H]3O[C@H](COP(=O)(O)O)[C@@H](O)[C@@H]3O)c3ncnc1c23	469 nM (active)	
CON(C)C(=O)N1N=C(c2cc(F)ccc2F)S[C@]1(CCCN)c1ccccc1		-67.9%
CCC[C@H](N[C@@H](C)C(=O)N1[C@@H]2CCCC[C@H]2C[C@H]1C(=O)O)C(=O)OCC		-10.6%
O=[N+]([O-])c1ccc(Nc2ccccc2-c2ccccc2)c2nonc12		-19.6%
CN[C@H]1[C@@H](O[C@@H]2[C@H](O[C@@H]3[C@@H](O)[C@@H](O)[C@@H](N=C(N)N)[C@@H](O)[C@@H]3N=C(N)N)O[C@H](C)[C@@]2(O)C=O)O[C@@H](CO)[C@@H](O)[C@H]1O		-3% [at 9.22 µM]
CC=C(C(=CC)c1ccc(O)cc1)c1ccc(O)cc1		6.26%
CCC(=C(c1ccc(O)cc1)c1ccc(OCCNC)cc1)c1ccccc1		-10.3%
CN1CC(=O)N2C(Cc3c([nH]c4ccccc34)[C@H]2c2ccc3c(c2)OCO3)C1=O (stereo partly specified)		-7.06%
C[C@H]1[C@H](O)O[C@@H]2O[C@@]3(C)CC[C@@H]4[C@H](C)CC[C@@H]1[C@@]24OO3	2960 nM (active)	
CC(C)(CO)[C@@H](O)C(=O)NCCC(=O)O		13.1%
NC(=O)c1nnn(Cc2cc(Cl)c(C(=O)c3ccc(Cl)cc3)c(Cl)c2)c1N		-28.5%
CC(C)[C@H](O)C(=O)N[C@@H](C)C(=O)N[C@@H]1C(=O)N(C)CCc2ccccc21		7.28%
NCC1CCC(C(=O)O)CC1 (stereo unspecified)		16%
Cn1c(=O)c(Oc2ccc(F)cc2F)cc2cnc(NC3CCOCC3)nc21		-20%
CC(C)=CCCC(C)=CCCC(C)=CCCC(C)=CCCC(C)=CCCC(C)=CCCC(C)=CCCC(C)=CCCC(C)=CCO		12.8%
C=C[C@@H]1CN2CCC1C[C@@H]2C(O)c1ccnc2ccc(OC)cc12 (stereo partly specified)		6.29%
COc1cc(Cl)cn2c(-c3cccc(NC4CNC4)n3)cnc12		1.51%
CCCCCCCCCCCCCC(=O)N[C@H](CO)[C@H](O)c1ccc([N+](=O)[O-])cc1		-4.63%
CC(C)c1onc(-c2c(Cl)cccc2Cl)c1COc1ccc(C=Cc2cccc(C(=O)O)c2)c(Cl)c1		0.127%

SMILES	Potency	activity change, negative = cytotoxicity
C[C@@H]1CC=CC=CC=CC=C[C@@H](O[C@@H]2O[C@H](C)[C@@H](O)[C@H](N)[C@H]2O)C[C@@H]2O[C@](O)(C[C@@H](O)C[C@@H]3O[C@@H]3C=CC(=O)O1)C[C@H](O)[C@@H]2C(=O)O		-6.27%
O=C(O)C1=NC(C(=O)O)CC(C=CN2c3cc(O)c(OC4OC(CO)C(O)C(O)C4O)cc3CC2C(=O)O)=C1 (stereo unspecified)		-1.66%
CN1CCC[C@H]1CCO[C@](C)(c1ccccc1)c1ccc(Cl)cc1		-6.16%
COc1cc(F)c(C(C)C)cc1-c1ccc(C(F)(F)F)cc1CN1C(=O)O[C@H](c2cc(C(F)(F)F)cc(C(F)(F)F)c2)[C@@H]1C		-1.67%
CCCCCOC(=O)Nc1nc(=O)n([C@@H]2O[C@H](C)[C@@H](O)C2O)cc1F (stereo partly specified)		0.47%
O=C1CN2Cc3c(ccc(Cl)c3Cl)N=C2N1		-10.3%
CC1(C)OC2CC3C4CC(F)C5=CC(=O)C=CC5(C)C4C(O)CC3(C)[C@]2(C(=O)CO)O1 (stereo partly specified)		41.8%
CCOC(=O)c1c(CSc2ccccc2)n(C)c2cc(Br)c(O)c(CN(C)C)c12		-3.24%
OCCn1cc(-c2ccc3c(c2)CCC3=NO)c(-c2ccncc2)n1		-4.31%
COc1ccc(C=CC(=O)Nc2ccccc2C(=O)O)cc1OC		-0.692%
CC(C)CN(C[C@H](O)[C@H](Cc1ccccc1)NC(=O)O[C@H]1CCOC1)S(=O)(=O)c1ccc(N)cc1		-5.31%
CC1CNc2c(cccc2S(=O)(=O)N[C@@H](CCCN=C(N)N)C(=O)N2CC[C@@H](C)C[C@@H]2C(=O)O)C1 (stereo partly specified)		-5.7%
Nc1ncnc2c1ncn2[C@@H]1O[C@H](CO)[C@@H](O)[C@@H]1O		-0.243%
CC[C@H](C=C[C@@H](C)[C@H]1CC[C@H]2[C@@H]3CC=C4C[C@@H](O)CC[C@]4(C)[C@@H]3CC[C@]12C)C(C)C		-5.59% [at 16.1 µM]
COc1ccc2ccc(=O)oc2c1CC=C(C)C		-0.752%
Cn1cc(-c2ccc3nnc(Sc4ccc5ncccc5c4)n3n2)cn1		0.238%
N#CC(=C1Nc2ccccc2S1)c1ccnc(OCc2ccc(CN3CCOCC3)cc2)n1	1480 nM (active)	
CCCCC(C=O)NC(=O)C(CC(C)C)NC(=O)OCc1ccccc1 (stereo unspecified)		-13.2%
Cc1cc(CS(=O)(=O)c2ccccc2)cc(OCc2ccc(CN3CCC[C@H]3CO)cc2)c1		5.83%

Test system: WaGa
Test: as above
Details: MCC and control cell lines, CellTiter-Glo viability, 72 h; series mostly up to 46 µM; activity change, negative = cytotoxicity: at the top concentration
How it was run: as §1

SMILES	Potency	activity change, negative = cytotoxicity
CN1N=C(N)c2cn([C@@H]3O[C@H](COP(=O)(O)O)[C@@H](O)[C@@H]3O)c3ncnc1c23	37.2 nM (active)	
CON(C)C(=O)N1N=C(c2cc(F)ccc2F)S[C@]1(CCCN)c1ccccc1		-61%
CCC[C@H](N[C@@H](C)C(=O)N1[C@@H]2CCCC[C@H]2C[C@H]1C(=O)O)C(=O)OCC		2.35%
O=[N+]([O-])c1ccc(Nc2ccccc2-c2ccccc2)c2nonc12		-13%
CN[C@H]1[C@@H](O[C@@H]2[C@H](O[C@@H]3[C@@H](O)[C@@H](O)[C@@H](N=C(N)N)[C@@H](O)[C@@H]3N=C(N)N)O[C@H](C)[C@@]2(O)C=O)O[C@@H](CO)[C@@H](O)[C@H]1O		11.2% [at 9.22 µM]
CC=C(C(=CC)c1ccc(O)cc1)c1ccc(O)cc1		-6.48%
CCC(=C(c1ccc(O)cc1)c1ccc(OCCNC)cc1)c1ccccc1		-1.96%
CN1CC(=O)N2C(Cc3c([nH]c4ccccc34)[C@H]2c2ccc3c(c2)OCO3)C1=O (stereo partly specified)		-5.26%
C[C@H]1[C@H](O)O[C@@H]2O[C@@]3(C)CC[C@@H]4[C@H](C)CC[C@@H]1[C@@]24OO3	9350 nM (active)	
CC(C)(CO)[C@@H](O)C(=O)NCCC(=O)O		2.36%
NC(=O)c1nnn(Cc2cc(Cl)c(C(=O)c3ccc(Cl)cc3)c(Cl)c2)c1N		-20.7%
CC(C)[C@H](O)C(=O)N[C@@H](C)C(=O)N[C@@H]1C(=O)N(C)CCc2ccccc21		-5.04%
NCC1CCC(C(=O)O)CC1 (stereo unspecified)		-3.01%
Cn1c(=O)c(Oc2ccc(F)cc2F)cc2cnc(NC3CCOCC3)nc21		-15.3%
CC(C)=CCCC(C)=CCCC(C)=CCCC(C)=CCCC(C)=CCCC(C)=CCCC(C)=CCCC(C)=CCCC(C)=CCO		-0.333%
C=C[C@@H]1CN2CCC1C[C@@H]2C(O)c1ccnc2ccc(OC)cc12 (stereo partly specified)		-7.92%
COc1cc(Cl)cn2c(-c3cccc(NC4CNC4)n3)cnc12		-2.98%
CCCCCCCCCCCCCC(=O)N[C@H](CO)[C@H](O)c1ccc([N+](=O)[O-])cc1		5.37%
CC(C)c1onc(-c2c(Cl)cccc2Cl)c1COc1ccc(C=Cc2cccc(C(=O)O)c2)c(Cl)c1		-0.248%

SMILES	Potency	activity change, negative = cytotoxicity
C[C@@H]1CC=CC=CC=CC=C[C@@H](O[C@@H]2O[C@H](C)[C@@H](O)[C@H](N)[C@H]2O)C[C@@H]2O[C@](O)(C[C@@H](O)C[C@@H]3O[C@@H]3C=CC(=O)O1)C[C@H](O)[C@@H]2C(=O)O		0.353%
O=C(O)C1=NC(C(=O)O)CC(C=CN2c3cc(O)c(OC4OC(CO)C(O)C(O)C4O)cc3CC2C(=O)O)=C1 (stereo unspecified)		3.14%
CN1CCC[C@H]1CCO[C@](C)(c1ccccc1)c1ccc(Cl)cc1		-9.49%
COc1cc(F)c(C(C)C)cc1-c1ccc(C(F)(F)F)cc1CN1C(=O)O[C@H](c2cc(C(F)(F)F)cc(C(F)(F)F)c2)[C@@H]1C		-5.02%
CCCCCOC(=O)Nc1nc(=O)n([C@@H]2O[C@H](C)[C@@H](O)C2O)cc1F (stereo partly specified)		-2.84%
O=C1CN2Cc3c(ccc(Cl)c3Cl)N=C2N1		-23.5%
CC1(C)OC2CC3C4CC(F)C5=CC(=O)C=CC5(C)C4C(O)CC3(C)[C@]2(C(=O)CO)O1 (stereo partly specified)		2.66%
CCOC(=O)c1c(CSc2ccccc2)n(C)c2cc(Br)c(O)c(CN(C)C)c12		-18.7%
OCCn1cc(-c2ccc3c(c2)CCC3=NO)c(-c2ccncc2)n1		-1.82%
COc1ccc(C=CC(=O)Nc2ccccc2C(=O)O)cc1OC		5.13%
CC(C)CN(C[C@H](O)[C@H](Cc1ccccc1)NC(=O)O[C@H]1CCOC1)S(=O)(=O)c1ccc(N)cc1		-0.16%
CC1CNc2c(cccc2S(=O)(=O)N[C@@H](CCCN=C(N)N)C(=O)N2CC[C@@H](C)C[C@@H]2C(=O)O)C1 (stereo partly specified)	4690 nM (active)	
Nc1ncnc2c1ncn2[C@@H]1O[C@H](CO)[C@@H](O)[C@@H]1O	1050 nM (active)	
CC[C@H](C=C[C@@H](C)[C@H]1CC[C@H]2[C@@H]3CC=C4C[C@@H](O)CC[C@]4(C)[C@@H]3CC[C@]12C)C(C)C		-7.32% [at 16.1 µM]
COc1ccc2ccc(=O)oc2c1CC=C(C)C	5260 nM (active)	
Cn1cc(-c2ccc3nnc(Sc4ccc5ncccc5c4)n3n2)cn1		-3.41%
N#CC(=C1Nc2ccccc2S1)c1ccnc(OCc2ccc(CN3CCOCC3)cc2)n1	132 nM (active)	
CCCCC(C=O)NC(=O)C(CC(C)C)NC(=O)OCc1ccccc1 (stereo unspecified)		-8.55%
Cc1cc(CS(=O)(=O)c2ccccc2)cc(OCc2ccc(CN3CCC[C@H]3CO)cc2)c1		-5.32%
